Our source for the outcome and AC50 values is PubChem BioAssay (EPA / NIEHS).

More than one record can exist for a structure, and the calls need not agree. The source made the active and inactive calls. Rule for the calls: active = hit-call score of the fitted dose curve at least 0.9, where 1 is the maximum; inactive = score below 0.9.

Aryl hydrocarbon receptor (Homo sapiens), sequence (P35869 whole entry, looked up): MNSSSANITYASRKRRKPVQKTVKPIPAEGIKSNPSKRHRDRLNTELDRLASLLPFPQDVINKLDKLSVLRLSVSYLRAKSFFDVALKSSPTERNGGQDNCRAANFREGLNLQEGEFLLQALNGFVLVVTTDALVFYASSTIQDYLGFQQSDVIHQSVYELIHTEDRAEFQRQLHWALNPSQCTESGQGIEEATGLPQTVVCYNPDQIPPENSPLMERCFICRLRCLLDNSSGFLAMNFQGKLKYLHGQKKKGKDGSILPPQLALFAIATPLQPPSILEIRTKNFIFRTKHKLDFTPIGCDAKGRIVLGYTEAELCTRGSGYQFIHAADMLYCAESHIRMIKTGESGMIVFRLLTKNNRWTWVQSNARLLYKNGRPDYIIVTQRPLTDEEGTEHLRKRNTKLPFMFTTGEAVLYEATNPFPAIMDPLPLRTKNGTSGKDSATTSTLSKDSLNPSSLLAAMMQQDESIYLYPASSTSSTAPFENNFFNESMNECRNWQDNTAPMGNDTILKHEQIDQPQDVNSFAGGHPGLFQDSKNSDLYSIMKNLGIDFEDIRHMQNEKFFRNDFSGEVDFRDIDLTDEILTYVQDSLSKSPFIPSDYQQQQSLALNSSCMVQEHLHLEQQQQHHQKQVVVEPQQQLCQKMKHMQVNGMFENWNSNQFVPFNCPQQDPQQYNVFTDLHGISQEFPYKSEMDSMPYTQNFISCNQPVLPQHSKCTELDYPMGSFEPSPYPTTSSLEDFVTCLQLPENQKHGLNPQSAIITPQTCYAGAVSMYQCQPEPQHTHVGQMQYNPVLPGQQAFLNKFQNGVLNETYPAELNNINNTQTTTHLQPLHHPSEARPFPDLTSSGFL

This assay concerns the target Aryl hydrocarbon receptor (Homo sapiens) (UniProt P35869). The assay can be described thus: ATG_Ahr_CIS: Attagene CIS-FACTORIAL HepG2 Assay for human Aryl Hydrocarbon Receptor (Ahr) (AID 2282930). Conditions: HepG2 AhR cis-factorial reporter transcription; actives raise or lower the signal. The procedure: ATG_CIS is a cell-based, multiplexed-readout assay that uses HepG2, a human liver cell line, with measurements taken at 24 hours after chemical dosing in a 24-well plate.ATG_Ahr_CIS is one of 52 assay component(s) measured or calculated from the ATG_CIS assay. It is designed to make measurements of mRNA induction, a form of inducible reporter, as detected with fluorescence intensity signals by Reverse transcription polymerase chain reaction (RT-PCR) and Capillary electrophoresis technology.Data from the assay component ATG_Ahr_CIS was analyzed into 1 assay endpoint. This assay endpoint, ATG_Ahr_CIS, was analyzed with bidirectional fitting relative to DMSO as the negative control and baseline of activity. Using a type of inducible reporter, measures of mRNA for gain or loss-of-signal activity can be used to understand the reporter gene at the transcription factor-level as they relate to the gene AHR. Furthermore, this assay endpoint can be referred to as a primary readout, because this assay has produced multiple assay endpoints where this one serves a reporter gene function. To generalize the intended target to other relatable targets, this assay endpoint is annotated to the dna binding intended target family, where the subfamily is basic helix-loop-helix protein.
Human liver HepG2 cells are transiently transfected with multiple reporter transcription units (MRTUs) in 6-well plates using FuGene 6 reagent (Roche; 3 ml FuGene/1 mg DNA). The MRTU constructs are regulated by a cis-regulating element (promoter). […] A major difference between the CIS and TRANS system is that in CIS activities of endogenous TFs are measured, whereas the TRANS assay evaluates changes in activities of exogenous, chimeric NR-Gal4 proteins. […] At the end of 24 hour incubation, total RNA was isolated using TriZol reagent (Invitrogen). The isolated RNA is then reverse-transcribed using oligo(dT) primer and Mo-MLV reverse transcriptase (Invitrogen) with DNAse I (Ambion) treatment for 30 min. The one-tenth of the produced cDNA was amplified by PCR using Taq DNA polymerase (Invitrogen) and two reporter sequence-specific primers. The PCR products were fluorescently labeled by primer extension with 6-arboxyfluorescein (6-FAM) 5'-labeled reporter sequence-specific primer (2 min at 95 C, 20 s at 68 C and 10 min at 72 C) and these products were digested with 5U of HpaI (New England Biolabs) for 2h at 37 C. […] The raw capillary electrophoresis data was processed using Attagraph software (Attagene).
Turning to `CO[C@@H]1COCC[C@@H]1N[C@@H]1CC[C@@](C(=O)N2CCc3ncc(C(F)(F)F)cc3C2)(C(C)C)C1`, the outcome was inactive.

For `CCc1nc(N)nc(N)c1-c1ccc(Cl)cc1`, the compound was classed as inactive.

Consider `CC(C)COC(=O)CCCCC(=O)OCC(C)C`, for which the compound was called inactive.

The term AC50 denotes the concentration at which the activity in the assay is half-maximal. `CCN(CC)CCOc1ccc(C(=C(Cl)c2ccccc2)c2ccccc2)cc1`: the AC50 was 9.35 µM (active) and the call was inactive.

Consider `O=C(NS(=O)(=O)/C=C/c1cccs1)c1ccc(F)cc1Br`, for which the compound was called inactive.

`COc1ccc(OC(F)(F)F)cc1CN[C@H]1CCCN[C@H]1c1ccccc1`: the outcome was inactive.

Consider `CC(N)=O`, for which the compound was called inactive and the AC50 is 29 µM (active).

As to `O=C(O)c1[nH]n(-c2ccc(S(=O)(=O)O)cc2)c(=O)c1N=Nc1ccc(S(=O)(=O)O)cc1`, the AC50 is 58.7 µM (active).

`COc1ccc(C(=O)Nc2nc3ccccc3c(NCc3ccccc3)c2C#N)cc1`: the AC50 was 0.421 µM (active).

Take `CCC(C)N(C)C(=O)c1cc2ccccc2c(-c2ccccc2Cl)n1` (stereo not given): the call was inactive.

With `CN(C)C(=O)NC1(c2ccccc2)CCN(CCC[C@]2(c3ccc(Cl)c(Cl)c3)CCCN(C(=O)c3ccccc3)C2)CC1`, the compound was classed as inactive.

As for `CC(C)c1cccc(C(C)C)c1`, the call was inactive.

With `Cc1ccc(C(C)(C)C)c(O)c1`, the call was inactive.

On to `CCCCc1nc2cccnc2n1Cc1ccc(-c2ccccc2-c2nnn[nH]2)cc1`, for which the compound was called inactive.

On to `CS(=O)(=O)c1ccc([C@@H](C[C@H]2CCC(=O)C2)C(=O)Nc2cnccn2)cc1Cl`, for which the compound was called inactive.

With `CCCCC(CC)CO` (stereo not given), the result was inactive.

Consider `CCOCCOCCO`, for which the compound was classed as inactive.

For `CCCCCCCCCCCCCCCCO`, the compound was called inactive.

Take `COC(=O)[C@H]1[C@H]2C[C@@H]3c4[nH]c5cc(OC)ccc5c4CCN3C[C@H]2C[C@@H](OC(=O)c2cc(OC)c(OC)c(OC)c2)[C@@H]1OC`: the AC50 was 12.5 µM (active).

With `CC(=O)OC1CC(C)OC(C)O1` (stereo not given), the compound was called inactive.

As for `N[C@@H](Cc1c[nH]c2ccccc12)C(=O)O`, the AC50 is 24 µM (active).

`CC(C)OC(=O)C(C)(C)Oc1ccc(C(=O)c2ccc(Cl)cc2)cc1`: the compound was classed as inactive.

As to `CCCC[C@H]1CN(CC2CCOCC2)C(=O)OC12CCN(C1(C)CCN(C(=O)c3c(C)ncnc3C)CC1)CC2`, the outcome was inactive.

With `C=CCCCCCCCCCCCC`, the result was inactive.

For `OCC(CO)n1cnc(-c2ccc(F)cc2)c1-c1ccnc(Oc2ccccc2)n1`, the call was inactive.

On to `Cc1occc(=O)c1O`, for which the compound was classed as inactive.

As for `CC(=O)O`, the result was inactive.

Consider `O=C1CCCCC1`, for which the call was inactive.

Take `NC(=Nc1ccccc1)Nc1ccccc1`: the AC50 is 13.1 µM (active).

With `Cc1ccc(-c2cc(C(F)(F)F)nn2-c2ccc(S(N)(=O)=O)cc2)cc1`, the compound was called inactive.

`c1ccc2occc2c1`: the AC50 is 21.7 µM (active).

As for `C/C=C/C=C/C(=O)O`, the result was inactive.

On to `Nc1nc(Cl)nc2c1ncn2[C@H]1C[C@H](O)[C@@H](CO)O1`, for which the result was inactive.

As for `O=C(Oc1ccccc1)c1cccc(C(=O)Oc2ccccc2)c1`, the compound was called inactive.

For `CN(C)C(=O)NC1(c2ccccc2)CCN(CC[C@@]2(c3ccc(F)c(F)c3)CN(C(=O)c3ccccc3)CCO2)CC1`, the compound was classed as inactive.

Take `O=C1NC(=O)C(c2ccccc2)(c2ccccc2)N1`: the AC50 is 59.3 µM (active).

In the case of `CCCCCCCCCC[N+](C)(C)[O-]`, the result was inactive.

`CC(C)NCC(O)c1ccc(O)c(O)c1` (stereo not given): the AC50 was 64.9 µM (active).
